Assay results: PubChem BioAssay (Tox21)
“And” between values parts separate entries of the source, which are not always exact repeats. Identical values can stand only once. Results filed as inconclusive are left out. Some compounds were tested as several samples or in several runs, with calls that do not always agree. The source made the active and inactive calls. Unless noted, calls come from the whole dose curve; as a rule, active = well fitted curve in the direction sought with a large enough effect in the repeat runs; inconclusive = weak or mixed curves; inactive = no such curve, though single readings can be large; an effect the other way counts as inactive or inconclusive.

How the values were obtained:
[1] = qHTS assay to identify small molecule antagonists of the estrogen receptor alpha (ER-alpha) signaling pathway using the BG1 cell line in the presence of 0.1 nM 17-beta-estradiol - cell viability counter screen (AID 1259241); note: nearly all actives have a fitted effect of over 40% in size
Outline: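 VM7Luc4E2 cells (endogenous full-length ER-alpha, 4xERE-luciferase), cultured 5 days in charcoal-stripped serum, exposed to compounds with 0.1 nM 17beta-estradiol (final) for 22 hr at 37C. Viability read in same wells as live-cell protease fluorescence after 30 min.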

[2] = qHTS assay to identify small molecule antagonists of the androgen receptor (AR) signaling pathway using the MDA cell line in the presence of 0.5 nM R1881 - cell viability counter screen (AID 1259242); note: nearly all actives have a fitted effect of over 45% in size
Outline: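 Live-cell protease fluorescence, CellTiter-Fluor, 30 min at 37C. Cells: MDA-kb2, 3,000/well, preincubated 5 hr. Compounds plus 0.5 nM R1881 final, 16 hr, 37C, 0% CO2.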

[3] = biological target: Estrogen receptor (Homo sapiens) (UniProt P03372); experiment: qHTS assay to identify small molecule antagonists of the estrogen receptor alpha (ER-alpha) signaling pathway using the BG1 cell line in the presence of 0.1 nM 17-beta-estradiol (AID 1259244); note: nearly all actives have a fitted effect of over 50% in size
Outline: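 Luminescence after ONE-Glo (30 min, room temperature) measured ERE-luciferase activity in VM7Luc4E2 cells treated 22 h with compound and 0.1 nM final 17beta-estradiol as stimulator.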

[4] = qHTS assay to identify small molecule HDAC inhibitors (AID 1259364); note: potency is the fitted concentration of half-maximal effect;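 note: wild-type HCT-116 cells with endogenous class I/II HDAC activity; nearly all actives have a fitted effect of over 45% in size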
Outline: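 HCT-116 (wild type), 1,500 cells/well, overnight; compound 2 hr 37C 5% CO2; HDAC-Glo I/II reagent 30 min RT; luminescence readout.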

[5] = qHTS assay to identify small molecule HDAC inhibitors - cell viability counter screen (AID 1259365); note: series mostly up to about 92 µM; nearly all actives have a fitted effect of over 50% in size
Outline: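 Wild-type HCT-116 cells, 1,500/well, cultured overnight, then compound-treated 2 h at 37 C. Viability measured as ATP luminescence with CellTiter-Glo after 30 min at room temperature.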

[6] = qHTS assay to identify small molecule agonists of the sonic hedgehog signaling (Shh) pathway - cell viability counter screen (AID 1259366); note: nearly all actives have a fitted effect of over 50% in size
Outline: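 NIH/3T3-derived Gli1-Luc reporter cells, 2,000 per well, received compound after 4 h and were treated about 23 h at 37C. Viability measured in the same wells by CellTiter-Fluor fluorescence after 1 h.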

[7] = qHTS assay to identify small molecule antagonists of the sonic hedgehog signaling (Shh) pathway - cell viability counter screen (AID 1259367); note: nearly all actives have a fitted effect of over 55% in size; note: potency is the fitted concentration of half-maximal effect
Outline: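 Viability was read by CellTiter-Fluor fluorescence in the same wells, reagent added 23 hr into compound treatment and incubated 1 hr at 37C. The 3T3 Gli1-Luc reporter cells (2,000/well) received conditioned medium after compound and ran 24 hr.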

[8] = qHTS assay to identify small molecule antagonists of the sonic hedgehog signaling (Shh) pathway (AID 1259369; calls by dose curve; note: nearly all actives have a fitted effect of over 45% in size; note: potency is the fitted concentration of half-maximal effect)
Outline: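 Luminescence readout: firefly Luc under Gli1 response element in 3T3Gli1-Luc cells (NIH/3T3 clone). Antagonist mode, stimulation by conditioned medium; compound exposure 24hr at 37 C, 5% CO2.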

[9] = biological target: Estrogen receptor beta (Homo sapiens) (UniProt Q92731); experiment: qHTS assay to identify small molecule agonists of the estrogen receptor beta (ER-beta) signaling pathway (AID 1259377; active = well fitted activation curve with a large enough effect in the signal ratio in the repeat runs, not every such curve was filed as active; the % refers to the signal ratio)
Outline: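 ER-beta-UAS-bla HEK293T cells in medium with 2% charcoal-stripped FBS were exposed to compounds for 16 h at 37C. Beta-lactamase reporter activity was read as fluorescence after 2 h with LiveBLAzer B/G FRET substrate at room temperature.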

[10] = qHTS assay to identify small molecule agonists of the androgen receptor (AR) signaling pathway in the presence of an antagonist - cell viability counter screen (AID 1259379);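 note: MDA-kb2 human breast cancer cells carrying an MMTV luciferase reporter; series mostly up to about 92 µM; nearly all actives have a fitted effect of over 25% in size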
Outline: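 Viability counter screen: CellTiter-Fluor fluorescence, measured in the same wells as the luciferase read-out. MDA-kb2 cells, 3,000/well, with nilutamide at 3.0uM final and compounds at 15 concentrations, 16 hr at 37C, 0% CO2.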

[11] = qHTS assay to identify small molecule agonists of the estrogen receptor beta (ER-beta) signaling pathway - cell viability counter screen (AID 1259380); note: nearly all actives have a fitted effect of over 30% in size
Outline: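 Luminescence read-out (CellTiter-Glo, 30 min, room temp) taken in the same wells as the beta-lactamase reporter assay; ER-beta-UAS-bla HEK293T cells exposed to DMSO-dissolved compounds for 16 hr at 37C in 2% charcoal-stripped FBS medium.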

[12] = biological target: Androgen receptor (Homo sapiens) (UniProt P10275); experiment: qHTS assay to identify small molecule agonists of the androgen receptor (AR) signaling pathway in the presence of an antagonist (AID 1259381; calls by dose curve; note: nearly all actives have a fitted effect of over 15% in size)
Outline: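 Luciferase read-out (ONE-Glo, 30min room temperature) in MDA-kb2 MMTV-reporter cells; agonist mode run in presence of AR antagonist nilutamide, 3.0uM final. Compounds tested as 15-point series, 16hr exposure at 37C, 0% CO2.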

[13] = qHTS assay to identify small molecule antagonists of the estrogen receptor beta (ER-beta) signaling pathway - cell viability counter screen (AID 1259382);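 note: HEK293T cells carrying ER-beta-UAS-bla reporter stimulated with estradiol; series mostly up to about 92 µM; nearly all actives have a fitted effect of over 55% in size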
Outline: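 Luminescent ATP read-out (CellTiter-Glo, 30 min, RT) taken in the same wells as the bla reporter assay. HEK293T ER-beta-UAS-bla cells in 2% charcoal-stripped FBS were exposed to compounds with 1nM E2 for 16 hr at 37C.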

[14] = biological target: Estrogen receptor (Homo sapiens) (UniProt P03372); experiment: qHTS assay to identify small molecule agonists of the estrogen receptor alpha (ER-alpha) signaling pathway in the presence of an antagonist (AID 1259383; calls by dose curve; note: top concentration of the series differs between compounds; nearly all actives have a fitted effect of over 15% in size)
Outline: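 Luciferase luminescence (ONE-Glo, 30min at room temperature) measured in VM7Luc4E2 cells after 22hr compound exposure at 15 concentrations, with 10.0nM ICI-182,780 final present; cells express endogenous ER-alpha and carry four EREs upstream of luciferase.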

[15] = qHTS assay to identify small molecule agonists or antagonists of the thyroid stimulating hormone receptor (TSHR) signaling pathway - wild type cell line counter screen (AID 1259384; calls by dose curve)
Outline: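 Counter screen in untransfected Hek293: compounds (15-point titration, triplicate) plus phosphodiesterase inhibitor Ro20-1724 added after 18 h plating; 30 min RT. Intracellular cAMP via competitive d2/cryptate immunoassay, 1 h incubation.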

[16] = biological target: Thyrotropin receptor (Homo sapiens) (UniProt P16473); experiment: qHTS assay to identify small molecule antagonists of the thyroid stimulating hormone receptor (TSHR) signaling pathway (AID 1259385; calls by dose curve; note: nearly all actives have a fitted effect of over 20% in size)
Outline: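 Antagonist mode: compound-treated TSHR-expressing HEK293 cells were stimulated with 1.5 ng/mL TSH (final) in presence of Ro20-1724 for 30 min at RT. HTRF cAMP detection after 1 h; each compound tested at 15 concentrations, triplicate.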

[17] = qHTS assay to identify small molecule phospholipidosis (PLD) inducers (AID 1259344; active = well fitted curve in the direction sought with a large enough effect; an effect the other way counts as inactive or inconclusive)
Outline: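 Phospholipid accumulation was scored by imaging: fixed, Hoechst-counterstained HepG2 cells stained with LipidTOX Red after 24 h compound exposure at 37 C. Read-outs were pit count and pit intensity per well or per cell, with amiodarone and DMSO controls.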

[18] = qHTS assay to identify small molecule agonists of the sonic hedgehog signaling (Shh) pathway (AID 1259368; calls by dose curve;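 note: NIH/3T3-derived 3T3Gli1-Luc cells carrying a stable Gli1-driven firefly luciferase reporter; series mostly up to about 92 µM; nearly all actives have a fitted effect of over 15% in size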)
Outline: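 Read-out: firefly luciferase luminescence from a Gli1 response element reporter stably integrated in NIH/3T3-derived 3T3Gli1-Luc cells, measured 30 min at room temperature after reagent addition. Compound exposure lasted 24 hr at 37 C, 5% CO2.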

[19] = biological target: Estrogen receptor beta (Homo sapiens) (UniProt Q92731); experiment: qHTS assay to identify small molecule antagonists of the estrogen receptor beta (ER-beta) signaling pathway (AID 1259378; active = well fitted inhibition curve with a large enough effect in the signal ratio in the repeat runs, not every such curve was filed as active; the % refers to the signal ratio; note: potency is the fitted concentration of half-maximal effect)
Outline: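 Antagonist mode: compounds added to beta-lactamase reporter HEK293T ER-beta-UAS cells stimulated with E2 (1nM final), 16 hr at 37C. LiveBLAzer B/G FRET substrate, 2 hours room temperature, fluorescence read-out.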

Measured: Potency

Estrogen receptor (Homo sapiens), sequence (P03372 whole entry, looked up): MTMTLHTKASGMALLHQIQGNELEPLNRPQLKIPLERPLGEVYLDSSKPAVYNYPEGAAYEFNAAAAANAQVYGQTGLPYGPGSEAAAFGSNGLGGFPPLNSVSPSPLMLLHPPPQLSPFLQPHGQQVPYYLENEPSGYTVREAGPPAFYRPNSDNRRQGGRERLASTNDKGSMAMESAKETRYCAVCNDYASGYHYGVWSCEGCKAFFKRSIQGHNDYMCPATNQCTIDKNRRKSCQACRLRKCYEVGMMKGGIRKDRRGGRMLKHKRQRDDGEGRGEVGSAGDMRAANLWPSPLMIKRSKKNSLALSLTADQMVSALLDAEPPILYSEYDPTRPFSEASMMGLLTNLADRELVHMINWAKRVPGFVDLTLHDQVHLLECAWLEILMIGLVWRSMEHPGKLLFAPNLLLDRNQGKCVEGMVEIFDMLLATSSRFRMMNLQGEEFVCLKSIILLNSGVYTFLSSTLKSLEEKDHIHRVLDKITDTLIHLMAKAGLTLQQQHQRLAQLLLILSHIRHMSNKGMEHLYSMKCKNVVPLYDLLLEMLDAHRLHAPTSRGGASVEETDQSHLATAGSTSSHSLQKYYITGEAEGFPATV
Thyrotropin receptor (Homo sapiens), sequence (P16473 whole entry, looked up): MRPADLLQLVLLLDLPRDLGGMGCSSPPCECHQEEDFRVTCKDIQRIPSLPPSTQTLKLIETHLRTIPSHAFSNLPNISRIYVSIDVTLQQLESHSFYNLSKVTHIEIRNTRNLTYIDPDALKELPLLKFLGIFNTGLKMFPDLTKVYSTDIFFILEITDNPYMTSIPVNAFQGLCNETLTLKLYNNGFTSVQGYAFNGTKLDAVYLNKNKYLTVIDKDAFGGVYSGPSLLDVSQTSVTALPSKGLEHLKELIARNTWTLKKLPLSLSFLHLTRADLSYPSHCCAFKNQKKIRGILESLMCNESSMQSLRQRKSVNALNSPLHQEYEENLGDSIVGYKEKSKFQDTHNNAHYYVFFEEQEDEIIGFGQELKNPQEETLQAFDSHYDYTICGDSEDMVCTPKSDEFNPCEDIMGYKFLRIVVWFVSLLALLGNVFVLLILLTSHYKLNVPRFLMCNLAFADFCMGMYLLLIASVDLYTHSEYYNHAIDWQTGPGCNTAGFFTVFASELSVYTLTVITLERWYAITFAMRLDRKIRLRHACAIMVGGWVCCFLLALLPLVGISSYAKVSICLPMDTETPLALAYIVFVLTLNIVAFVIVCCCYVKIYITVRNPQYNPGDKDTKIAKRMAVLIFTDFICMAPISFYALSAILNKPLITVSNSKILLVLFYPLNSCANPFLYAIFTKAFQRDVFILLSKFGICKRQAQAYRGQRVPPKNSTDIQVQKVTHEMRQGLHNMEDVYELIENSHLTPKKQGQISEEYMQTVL
Estrogen receptor beta (Homo sapiens), sequence (Q92731 whole entry, looked up): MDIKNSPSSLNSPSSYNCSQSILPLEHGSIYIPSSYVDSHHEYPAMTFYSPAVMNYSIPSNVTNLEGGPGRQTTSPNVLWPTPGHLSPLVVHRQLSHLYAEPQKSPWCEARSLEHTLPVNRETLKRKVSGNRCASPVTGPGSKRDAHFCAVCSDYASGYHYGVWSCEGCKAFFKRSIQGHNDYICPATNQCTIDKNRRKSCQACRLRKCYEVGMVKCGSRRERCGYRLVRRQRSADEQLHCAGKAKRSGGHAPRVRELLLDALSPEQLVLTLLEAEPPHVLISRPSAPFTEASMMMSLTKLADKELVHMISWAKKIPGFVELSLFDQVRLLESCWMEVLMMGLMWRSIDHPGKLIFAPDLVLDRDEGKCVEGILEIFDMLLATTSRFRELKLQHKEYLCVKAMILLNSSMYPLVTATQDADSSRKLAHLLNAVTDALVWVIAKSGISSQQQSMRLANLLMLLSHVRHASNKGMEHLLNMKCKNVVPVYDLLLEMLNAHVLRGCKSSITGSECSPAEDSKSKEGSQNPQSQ
Androgen receptor (Homo sapiens), sequence (P10275 whole entry, looked up): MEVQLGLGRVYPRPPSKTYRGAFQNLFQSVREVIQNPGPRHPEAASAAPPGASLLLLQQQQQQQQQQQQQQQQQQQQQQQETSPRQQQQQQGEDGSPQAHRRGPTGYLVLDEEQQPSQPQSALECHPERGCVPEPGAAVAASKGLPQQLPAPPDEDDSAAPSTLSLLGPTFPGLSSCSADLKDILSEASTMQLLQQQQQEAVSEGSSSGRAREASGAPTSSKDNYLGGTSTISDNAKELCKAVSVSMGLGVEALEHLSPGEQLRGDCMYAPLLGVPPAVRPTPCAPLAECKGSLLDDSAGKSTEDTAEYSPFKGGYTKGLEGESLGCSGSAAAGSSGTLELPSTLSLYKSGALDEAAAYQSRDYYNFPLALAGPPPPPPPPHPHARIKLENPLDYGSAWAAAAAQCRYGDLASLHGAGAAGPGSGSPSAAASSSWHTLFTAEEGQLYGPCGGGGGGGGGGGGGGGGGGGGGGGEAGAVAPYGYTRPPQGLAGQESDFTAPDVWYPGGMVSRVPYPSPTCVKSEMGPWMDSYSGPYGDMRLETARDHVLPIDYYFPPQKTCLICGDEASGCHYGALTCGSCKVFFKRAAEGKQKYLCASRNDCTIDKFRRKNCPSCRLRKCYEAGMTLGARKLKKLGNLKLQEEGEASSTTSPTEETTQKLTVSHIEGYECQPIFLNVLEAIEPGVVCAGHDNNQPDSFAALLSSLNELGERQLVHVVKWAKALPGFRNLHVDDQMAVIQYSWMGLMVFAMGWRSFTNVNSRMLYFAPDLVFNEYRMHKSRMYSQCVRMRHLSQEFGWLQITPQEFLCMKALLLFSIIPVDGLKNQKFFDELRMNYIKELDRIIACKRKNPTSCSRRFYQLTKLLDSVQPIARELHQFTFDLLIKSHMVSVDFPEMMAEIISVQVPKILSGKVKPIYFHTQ

CCOP(=S)(OCC)Oc1cc(Cl)c(Br)cc1Cl
not listed: [17] | [18] | [19]
inactive: all other assays above

CCCCC(CC)COP(=O)(Oc1ccccc1)Oc1ccccc1 (centres undefined)
not listed: [8] | [11] | [17] | [18] | [19]
inactive: all other assays above

O=C1c2ccccc2C(=O)C1C(=O)C(c1ccccc1)c1ccccc1
active: [19] 23.7 µM
not listed: [3] | [12] | [14]
inactive: all other assays above

CCOC(=O)C(Cl)C(C)=O (centres undefined)
not listed: [9] | [10] | [12] | [17] | [19]
inactive: all other assays above

CCCCOC(=O)c1ccccc1C(=O)OCc1ccccc1
inactive and 48.6 µM (active): [7]
inactive and 19.3 µM (active): [8]
inactive and 17.2 µM (active): [4]
active: [19] 6.1 µM and 9.15 µM
not listed: [3] | [11] | [12] | [14] | [17]
inactive: all other assays above
